Data published in PubChem BioAssay AID1159580 (chemical genetic matrix, 2015).
Screen size: about 5,500 compounds; about 2,000 (36%) were called active. Another 18% or so got no clear call; they are omitted. No stated cut-off is given here; in the data, active means normalized growth mostly below about 0.91 (no sharp cut-off); inconclusive means no clear call, values can overlap the other calls; inactive means mostly above about 0.92. Some of the results follow.

Experiment: chemical genetic growth profiling, strain panel (AID 1159580);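 further: tested at 20 µM; growth read once vehicle control cultures reached saturation at 30 °C; 1 = growth at the plate median or of vehicle wells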
Settings: growth OD
[1] = S. cerevisiae deletion strains, locus YDL101C, strain DUN1, stronger effect = lower value
[2] = S. cerevisiae deletion strains, locus YHR030C, strain SLT2, stronger effect = lower value
[3] = S. cerevisiae deletion strains, locus YHR079C, strain IRE1, stronger effect = lower value
[4] = S. cerevisiae deletion strains, locus YJL095W, strain BCK1, stronger effect = lower value
[5] = S. cerevisiae deletion strains, locus YJR066W, strain TOR1, stronger effect = lower value
[6] = S. cerevisiae deletion strains, locus YLR113W, strain HOG1, stronger effect = lower value
[7] = S. cerevisiae deletion strains, locus YNL183C, strain NPR1, stronger effect = lower value
[8] = S. cerevisiae deletion strains, locus YOR231W, strain MKK1, stronger effect = lower value
[9] = S. cerevisiae deletion strains, locus YPL256C, strain CLN2, stronger effect = lower value

Measured: normalized growth

c1ccc(Sc2c(-c3ccccc3)nc3ccccn23)cc1
inactive: [1] 0.929 | S. cerevisiae deletion strains, locus YDR150W, strain NUM1, stronger effect = lower value 0.8 | S. cerevisiae deletion strains, locus YHR087W, strain rtc3, stronger effect = lower value 0.921 | S. cerevisiae deletion strains, locus YJR043C, strain POL32, stronger effect = lower value 0.93 | S. cerevisiae deletion strains, locus YML094W, strain GIM5, stronger effect = lower value 0.886 | S. cerevisiae deletion strains, locus YNL153C, strain GIM3, stronger effect = lower value 0.931 | S. cerevisiae strains, strain wild type, stronger effect = lower value 0.92
active: S. cerevisiae deletion strains, locus YAL013W, strain DEP1, stronger effect = lower value 0.895 | S. cerevisiae deletion strains, locus YBR229C, strain ROT2, stronger effect = lower value 0.9 | S. cerevisiae deletion strains, locus YCL061C, strain MRC1, stronger effect = lower value 0.906 | S. cerevisiae deletion strains, locus YEL061C, strain CIN8, stronger effect = lower value 0.869 | S. cerevisiae deletion strains, locus YGR078C, strain PAC10, stronger effect = lower value 0.884 | [2] 0.193 | S. cerevisiae deletion strains, locus YJR075W, strain HOC1, stronger effect = lower value 0.833 | S. cerevisiae deletion strains, locus YKL190W, strain CNB1, stronger effect = lower value 0.79 | S. cerevisiae deletion strains, locus YLR039C, strain RIC1, stronger effect = lower value 0.657 | S. cerevisiae deletion strains, locus YLR058C, strain SHM2 (second series), stronger effect = lower value 0.899 | S. cerevisiae deletion strains, locus YLR085C, strain ARP6, stronger effect = lower value 0.275 | S. cerevisiae deletion strains, locus YLR262C, strain YPT6, stronger effect = lower value 0.78 | S. cerevisiae deletion strains, locus YMR219W, strain ESC1, stronger effect = lower value 0.897 | S. cerevisiae deletion strains, locus YNL298W, strain CLA4 (second series), stronger effect = lower value 0.781 | S. cerevisiae deletion strains, locus YNL322C, strain KRE1, stronger effect = lower value 0.915 | S. cerevisiae deletion strains, locus YNR030W, strain Alg12, stronger effect = lower value 0.714 | S. cerevisiae deletion strains, locus YPL055C, strain LGE1, stronger effect = lower value 0.725 | S. cerevisiae deletion strains, locus YPL241C, strain CIN2, stronger effect = lower value 0.692 | S. cerevisiae deletion strains, locus YPR135W, strain CTF4, stronger effect = lower value 0.431

COc1ccc(C2CC(c3ccccc3)=Nc3ccccc3S2)cc1OC (stereo not given)
inactive: S. cerevisiae deletion strains, locus YAR019C, strain CDC15, stronger effect = lower value 0.969 | S. cerevisiae deletion strains, locus YBL105C, strain PKC1, stronger effect = lower value 0.962 | S. cerevisiae deletion strains, locus YBR135W, strain CKS1, stronger effect = lower value 0.974 | S. cerevisiae deletion strains, locus YBR136W, strain MEC1, stronger effect = lower value 0.947 | S. cerevisiae deletion strains, locus YBR160W, strain CDC28, stronger effect = lower value 0.975 | S. cerevisiae deletion strains, locus YDL017W, strain CDC7, stronger effect = lower value 0.965 | S. cerevisiae deletion strains, locus YDL028C, strain MPS1, stronger effect = lower value 0.975 | [1] 0.965 | S. cerevisiae deletion strains, locus YDL108W, strain KIN28, stronger effect = lower value 0.976 | S. cerevisiae deletion strains, locus YDL132W, strain cdc53, stronger effect = lower value 0.975 | S. cerevisiae deletion strains, locus YDL214C, strain PRR2, stronger effect = lower value 0.936 | S. cerevisiae deletion strains, locus YDR052C, strain DBF4, stronger effect = lower value 0.97 | S. cerevisiae deletion strains, locus YDR054C, strain cdc34, stronger effect = lower value 0.958 | S. cerevisiae deletion strains, locus YDR226W, strain ADK1, stronger effect = lower value 0.967 | S. cerevisiae deletion strains, locus YDR477W, strain SNF1, stronger effect = lower value 0.949 | S. cerevisiae deletion strains, locus YER123W, strain YCK3, stronger effect = lower value 0.939 | S. cerevisiae deletion strains, locus YER133W, strain GLC7, stronger effect = lower value 0.952 | S. cerevisiae deletion strains, locus YFL009W, strain cdc4, stronger effect = lower value 0.973 | S. cerevisiae deletion strains, locus YFL029C, strain CAK1, stronger effect = lower value 0.945 | S. cerevisiae deletion strains, locus YFR003C, strain YPI1, stronger effect = lower value 0.961 | S. cerevisiae deletion strains, locus YFR019W, strain FAB1, stronger effect = lower value 0.967 | S. cerevisiae deletion strains, locus YFR028C, strain CDC14, stronger effect = lower value 0.961 | S. cerevisiae deletion strains, locus YGR040W, strain KSS1, stronger effect = lower value 0.94 | S. cerevisiae deletion strains, locus YGR052W, strain FMP48, stronger effect = lower value 1.02 | S. cerevisiae deletion strains, locus YGR092W, strain DBF2, stronger effect = lower value 0.935 | [2] 0.887 | [3] 0.914 | S. cerevisiae deletion strains, locus YHR082C, strain KSP1, stronger effect = lower value 0.975 | S. cerevisiae deletion strains, locus YHR205W, strain SCH9, stronger effect = lower value 0.934 | S. cerevisiae deletion strains, locus YIL147C, strain SLN1, stronger effect = lower value 0.959 | [4] 0.941 | S. cerevisiae deletion strains, locus YJL128C, strain PBS2, stronger effect = lower value 0.943 | S. cerevisiae deletion strains, locus YJL157C, strain FAR1, stronger effect = lower value 0.968 | S. cerevisiae deletion strains, locus YJR016C, strain ILV3, stronger effect = lower value 0.966 | S. cerevisiae deletion strains, locus YJR066W, strain TOR1 (second series), stronger effect = lower value 0.901 | [5] 0.938 | S. cerevisiae deletion strains, locus YKL048C, strain ELM1, stronger effect = lower value 0.968 | S. cerevisiae deletion strains, locus YKL067W, strain YNK1, stronger effect = lower value 0.956 | S. cerevisiae deletion strains, locus YKL101W, strain HSL1, stronger effect = lower value 0.927 | S. cerevisiae deletion strains, locus YKL193C, strain SDS22, stronger effect = lower value 0.976 | S. cerevisiae deletion strains, locus YKL203C, strain TOR2, stronger effect = lower value 0.965 | [6] 0.889 | S. cerevisiae deletion strains, locus YLR133W, strain CKI1, stronger effect = lower value 0.948 | S. cerevisiae deletion strains, locus YLR403W, strain SFP1, stronger effect = lower value 0.929 | S. cerevisiae deletion strains, locus YML070W, strain DAK1, stronger effect = lower value 0.949 | S. cerevisiae deletion strains, locus YMR001C, strain CDC5, stronger effect = lower value 0.969 | S. cerevisiae deletion strains, locus YMR205C, strain PFK2 (second series), stronger effect = lower value 0.95 | S. cerevisiae deletion strains, locus YMR277W, strain FCP1, stronger effect = lower value 0.97 | S. cerevisiae deletion strains, locus YNL006W, strain LST8, stronger effect = lower value 0.988 | S. cerevisiae deletion strains, locus YNL020C, strain ARK1, stronger effect = lower value 0.939 | S. cerevisiae deletion strains, locus YNL161W, strain CBK1, stronger effect = lower value 0.962 | [7] 0.939 | S. cerevisiae deletion strains, locus YNL207W, strain RIO2, stronger effect = lower value 0.97 | S. cerevisiae deletion strains, locus YNL222W, strain SSU72, stronger effect = lower value 0.968 | S. cerevisiae deletion strains, locus YNL307C, strain MCK1 (second series), stronger effect = lower value 0.974 | S. cerevisiae deletion strains, locus YOL078W, strain AVO1, stronger effect = lower value 0.975 | S. cerevisiae deletion strains, locus YOL136C, strain PFK27, stronger effect = lower value 0.946 | S. cerevisiae deletion strains, locus YOR061W, strain CKA2, stronger effect = lower value 0.94 | S. cerevisiae deletion strains, locus YOR119C, strain RIO1, stronger effect = lower value 0.949 | [8] 0.918 | S. cerevisiae deletion strains, locus YOR329C, strain SCD5, stronger effect = lower value 0.97 | S. cerevisiae deletion strains, locus YPL031C, strain PHO85, stronger effect = lower value 0.932 | S. cerevisiae deletion strains, locus YPL153C, strain RAD53, stronger effect = lower value 0.958 | S. cerevisiae deletion strains, locus YPL204W, strain HRR25, stronger effect = lower value 0.948 | S. cerevisiae deletion strains, locus YPL209C, strain IPL1, stronger effect = lower value 0.975 | [9] 0.879 | S. cerevisiae deletion strains, locus YPR025C, strain CCL1, stronger effect = lower value 0.966 | S. cerevisiae deletion strains, locus YPR106W, strain ISR1, stronger effect = lower value 0.971 | S. cerevisiae deletion strains, locus YPR111W, strain DBF20, stronger effect = lower value 0.97 | S. cerevisiae deletion strains, strain NNK1, stronger effect = lower value 0.958 | S. cerevisiae deletion strains, strain TSCII, stronger effect = lower value 0.965

Cc1ncc(C[n+]2csc(CCO)c2C)c(=O)[nH]1
inactive: [2] 1.04 | [3] 1.05 | [4] 0.991 | [5] 0.984 | [6] 0.979 | [7] 0.976 | [8] 1.03 | [9] 1.05
